Measured values taken from PubChem BioAssay (NCI).
“And” between values parts separate entries of the source, which are not always exact repeats. Identical values can stand only once. The panel holds about 79,000 compounds, 15% with a hit somewhere; the sample as a whole holds those more often. The source holds several records for some structures; these can differ, active in one and inactive in another. The source made the active and inactive calls. Rule as the data show it: active = growth inhibition above about 70%; inactive = the rest.

How the values were obtained:
[1] = NCI Yeast Anticancer Drug Screen. Data for the rad52 strain (AID 147);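 also: 0% = growth of vehicle-treated control cultures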; settings: S. cerevisiae rad52 mutant growth inhibition, stronger effect = higher value
Procedure, shortened: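 Read-out: growth inhibition versus vehicle-treated controls. Cells were a DNA repair-deficient yeast strain treated with compounds.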

[2] = NCI Yeast Anticancer Drug Screen. Data for the wt1 strain (AID 149);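 also: 0% = growth of vehicle-treated wt1 cultures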; settings: S. cerevisiae wt1 strain (SPY 50644) growth inhibition, stronger effect = higher value
Procedure, shortened: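 wt1 strain grown with compound or vehicle; inhibition taken from the growth difference.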

[3] = NCI Yeast Anticancer Drug Screen. Data for the rad50EPP+ strain (AID 151);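 also: 0% = growth of vehicle-treated control cultures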; settings: S. cerevisiae rad50 mutant strain, stronger effect = higher value
Procedure, shortened: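 Growth inhibition read against vehicle controls in rad50EPP+ yeast, a strain altered in DNA damage repair, after compound exposure.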

[4] = NCI Yeast Anticancer Drug Screen. Data for the mgt1 strain (AID 153); settings: S. cerevisiae mgt1 mutant growth inhibition, stronger effect = higher value
Procedure, shortened: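 mgt1 yeast grown with test compound; read-out is growth inhibition versus vehicle-treated cultures.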

[5] = NCI Yeast Anticancer Drug Screen. Data for the rad50 strain (AID 155);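 also: 0% = growth of vehicle-only cultures of the same strain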; settings: S. cerevisiae rad50 strain growth inhibition, stronger effect = higher value
Procedure, shortened: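 DNA repair mutant yeast, compound exposure, growth read-out; inhibition is taken relative to vehicle.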

[6] = NCI Yeast Anticancer Drug Screen. Data for the mec2-1 strain (AID 157); settings: S. cerevisiae mec2-1 strain, stronger effect = higher value
Procedure, shortened: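 Yeast mec2-1 mutant treated with compound. Readout: growth inhibition vs vehicle controls.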

[7] = NCI Yeast Anticancer Drug Screen. Data for the rad14 strain (AID 159);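 also: 0% = growth of vehicle-treated control cultures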; settings: S. cerevisiae rad14 strain growth inhibition, stronger effect = higher value
Procedure, shortened: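 DNA repair-defective yeast, compound-exposed; % growth inhibition derived by comparison with vehicle-treated controls.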

[8] = NCI Yeast Anticancer Drug Screen. Data for the sgs1 mgt1 strain (AID 161);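 also: 0% = growth of cultures given vehicle only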; settings: S. cerevisiae sgs1 mgt1 strain, stronger effect = higher value
Procedure, shortened: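 Read-out: growth inhibition vs vehicle controls. Cells: mutant yeast strain deficient in DNA damage repair.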

[9] = NCI Yeast Anticancer Drug Screen. Data for the CLN2oe strain (AID 163);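 also: 0% = growth of vehicle-only control cultures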; settings: S. cerevisiae CLN2oe strain, stronger effect = higher value
Procedure, shortened: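 Read-out: yeast growth inhibition, expressed relative to vehicle-only controls. The strain bears an engineered cell-cycle alteration.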

[10] = NCI Yeast Anticancer Drug Screen. Data for the cln2 rad14 strain (AID 165);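 also: 0% = growth equal to vehicle treated cultures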; settings: S. cerevisiae cln2 rad14 strain, stronger effect = higher value
Procedure, shortened: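 cln2 rad14 yeast strain; compound exposure; growth inhibition read vs vehicle controls.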

[11] = NCI Yeast Anticancer Drug Screen. Data for the bub3 strain (AID 167); settings: S. cerevisiae bub3 mutant strain, stronger effect = higher value
Procedure, shortened: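 In this screen, a yeast mutant lacking normal mitotic checkpoint function is challenged with compound. Relative growth versus vehicle gives the inhibition value.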

[12] = NCI Yeast Anticancer Drug Screen. Data for the wt2 strain (AID 169);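 also: 0% = growth of vehicle-treated yeast cultures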; settings: S. cerevisiae wt2 strain growth inhibition, stronger effect = higher value
Procedure, shortened: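 Read-out: growth inhibition versus vehicle-treated control cultures after compound exposure of the yeast strain.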

[13] = NCI Yeast Anticancer Drug Screen. Data for the mlh1 strain (AID 171);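 also: 0% = growth of vehicle-treated control cultures of the same strain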; settings: S. cerevisiae mlh1 strain growth inhibition, stronger effect = higher value
Procedure, shortened: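 Read-out: growth inhibition versus vehicle controls. Strain: engineered yeast with a defined DNA repair or cell cycle defect, compound-treated.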

[14] = NCI Yeast Anticancer Drug Screen. Data for the sgs1 strain (AID 173);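 also: 0% = growth of vehicle-only control cultures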; settings: S. cerevisiae sgs1 mutant, stronger effect = higher value
Procedure, shortened: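 Read-out: yeast growth inhibition relative to vehicle controls, following compound exposure of a strain with a defined DNA repair/cell cycle alteration.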

[15] = NCI Yeast Anticancer Drug Screen. Data for the mlh1 rad18 strain (AID 175); settings: S. cerevisiae mlh1 rad18 strain growth inhibition, stronger effect = higher value
Procedure, shortened: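 Yeast w/ defined DNA-repair lesions; compound exposure; growth vs vehicle controls → % inhibition.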

[16] = NCI Yeast Anticancer Drug Screen. Data for the rad18 strain (AID 177); settings: S. cerevisiae rad18 mutant growth inhibition, stronger effect = higher value
Procedure, shortened: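 Readout: growth inhibition vs vehicle controls. Cells: genetically altered yeast strain, DNA repair defect.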

[17] = at 5.0 µM (retest, dose inferred, filed as 0.5)
[18] = at 50.0 µM (retest, dose inferred, filed as 5.0)

Measured: growth inhibition

O=C(O)C1C2c3ccccc3C(c3ccccc32)C1C(=O)O (stereo not drawn)
86.6% (active) and -20.4% (inactive): [6]; at 50.0 µM
inactive: [1]; at 1.2 µM -1% | [1]; at 3.7 µM -1% | [1]; at 11.0 µM 2% | [1]; at 33.0 µM 0% | [1]; at 100.0 µM 11% | [2]; at 1.2 µM -3% | [2]; at 3.7 µM -3% | [2]; at 11.0 µM -2% | [2]; at 33.0 µM -1% | [2]; at 100.0 µM -2% | [3]; at 1.2 µM -4% | [3]; at 3.7 µM -3% | [3]; at 11.0 µM 2% | [3]; at 33.0 µM -3% | [3]; at 100.0 µM -4% | [4]; at 1.2 µM -3% | [4]; at 3.7 µM -2% | [4]; at 11.0 µM -2% | [4]; at 33.0 µM -2% | [4]; at 100.0 µM 0% | [5]; at 1.2 µM 0% | [5]; at 3.7 µM 4% | [5]; [17] 7% | [5]; at 11.0 µM 4% | [5]; at 33.0 µM 3% | [5]; [18] 47% | [5]; at 50.0 µM 52.6% and -32.8% | [5]; at 100.0 µM 12% | [6]; at 1.2 µM -2% | [6]; at 3.7 µM -5% | [6]; [17] -7% | [6]; at 11.0 µM -3% | [6]; at 33.0 µM -2% | [6]; [18] -1% | [6]; at 100.0 µM -1% | [7]; at 1.2 µM -2% | [7]; at 3.7 µM 1% | [7]; at 11.0 µM 0% | [7]; at 33.0 µM -2% | [7]; at 100.0 µM 2% | [8]; [17] -5% | [8]; [18] 16% | [8]; at 50.0 µM 52.7% and -33% | [9]; at 1.2 µM -4% | [9]; at 3.7 µM 2% | [9]; at 11.0 µM -4% | [9]; at 33.0 µM -3% | [9]; at 100.0 µM 1% | [10]; [17] 3% | [10]; [18] 10% | [10]; at 50.0 µM 25% and 11.1% | [11]; at 1.2 µM -4% | [11]; at 3.7 µM -3% | [11]; [17] 2% | [11]; at 11.0 µM -5% | [11]; at 33.0 µM -2% | [11]; [18] 17% | [11]; at 100.0 µM -2% | [12]; at 1.2 µM 0% | [12]; at 3.7 µM -10% | [12]; at 11.0 µM 5% | [12]; at 33.0 µM -1% | [12]; at 100.0 µM -16% | [13]; at 1.2 µM -4% | [13]; at 3.7 µM -4% | [13]; at 11.0 µM -1% | [13]; at 33.0 µM -4% | [13]; at 100.0 µM 1% | [14]; at 1.2 µM -12% | [14]; at 3.7 µM -22% | [14]; at 11.0 µM -3% | [14]; at 33.0 µM 5% | [14]; at 100.0 µM 12% | [15]; [17] 3% | [15]; [18] 69% | [15]; at 50.0 µM 37.1% and -42.5% | [16]; at 1.2 µM -4% | [16]; at 3.7 µM -2% | [16]; at 11.0 µM -1% | [16]; at 33.0 µM -2% | [16]; at 100.0 µM 6%
71.2% (active) and -29.5% (inactive): [11]; at 50.0 µM
